Tests used:
Experiment in all cases: protein-binding microarray (PBM); PBM: ~300 nM protein, 6 mM HEPES pH 7.8, 80 mM KCl, 0.5 mM EDTA, 0.5 mM EGTA, 6% glycerol, 35 ng/ul poly-dIdC, 1% milk, 1 h, room temperature; Ap Aiptasia and Nv Nematostella (sea anemones) / Co Capsaspora / Aq Amphimedon (sponge) / Dm Drosophila / Hu human; RHD is the Rel homology domain; high values mean tight binding
Conditions in all cases: dsDNA, one strand shown
GST-Ap-NF-kB RHD = biological target: T1, GST-Ap-NF-kB RHD (Exaiptasia pallida (Aiptasia), UniProt A0A913YAJ5 2-422)
T1 sequence: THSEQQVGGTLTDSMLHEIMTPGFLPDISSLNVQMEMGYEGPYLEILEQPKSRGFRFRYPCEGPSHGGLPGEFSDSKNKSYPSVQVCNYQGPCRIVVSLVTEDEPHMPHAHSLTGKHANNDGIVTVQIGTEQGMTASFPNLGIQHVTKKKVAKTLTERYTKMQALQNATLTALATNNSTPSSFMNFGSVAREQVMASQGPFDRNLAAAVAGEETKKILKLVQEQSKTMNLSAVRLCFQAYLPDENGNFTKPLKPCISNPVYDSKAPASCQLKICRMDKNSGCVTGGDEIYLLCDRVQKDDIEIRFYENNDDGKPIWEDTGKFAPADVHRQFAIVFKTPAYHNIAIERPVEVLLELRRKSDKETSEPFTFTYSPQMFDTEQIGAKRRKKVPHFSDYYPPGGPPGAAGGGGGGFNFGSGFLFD

[1] = biological target: T2, GST-Nv-NF-kB (Cys allele) (Nematostella vectensis, UniProt E5G601 2-411)
T2 sequence: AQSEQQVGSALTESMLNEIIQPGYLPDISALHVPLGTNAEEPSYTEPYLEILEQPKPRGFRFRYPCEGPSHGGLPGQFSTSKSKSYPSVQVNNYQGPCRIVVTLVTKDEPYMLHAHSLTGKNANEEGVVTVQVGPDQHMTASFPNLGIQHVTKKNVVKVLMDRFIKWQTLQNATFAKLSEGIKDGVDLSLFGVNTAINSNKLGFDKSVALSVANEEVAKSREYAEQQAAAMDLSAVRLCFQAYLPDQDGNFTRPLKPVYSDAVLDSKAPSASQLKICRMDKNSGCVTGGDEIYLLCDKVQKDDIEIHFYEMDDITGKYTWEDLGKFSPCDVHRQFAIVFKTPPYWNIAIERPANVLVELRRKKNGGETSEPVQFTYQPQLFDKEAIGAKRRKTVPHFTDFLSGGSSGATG

GST-Co-NF-kB = biological target: T3, GST-Co-NF-kB (Capsaspora owczarzaki, UniProt F1ARL5 200-546)
T3 sequence: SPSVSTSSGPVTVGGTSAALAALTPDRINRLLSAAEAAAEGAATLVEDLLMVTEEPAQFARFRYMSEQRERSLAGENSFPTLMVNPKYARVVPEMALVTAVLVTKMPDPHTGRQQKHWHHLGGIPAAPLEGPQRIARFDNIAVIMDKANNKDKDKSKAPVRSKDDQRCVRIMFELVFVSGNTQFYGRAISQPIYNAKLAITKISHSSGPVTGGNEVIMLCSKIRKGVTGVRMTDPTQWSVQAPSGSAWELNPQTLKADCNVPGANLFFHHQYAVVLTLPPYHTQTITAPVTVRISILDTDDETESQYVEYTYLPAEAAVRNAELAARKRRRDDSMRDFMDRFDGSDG

GST-Dm-Relish = biological target: T4, GST-Dm-Relish (Drosophila melanogaster, UniProt Q94527 99-473)
T4 sequence: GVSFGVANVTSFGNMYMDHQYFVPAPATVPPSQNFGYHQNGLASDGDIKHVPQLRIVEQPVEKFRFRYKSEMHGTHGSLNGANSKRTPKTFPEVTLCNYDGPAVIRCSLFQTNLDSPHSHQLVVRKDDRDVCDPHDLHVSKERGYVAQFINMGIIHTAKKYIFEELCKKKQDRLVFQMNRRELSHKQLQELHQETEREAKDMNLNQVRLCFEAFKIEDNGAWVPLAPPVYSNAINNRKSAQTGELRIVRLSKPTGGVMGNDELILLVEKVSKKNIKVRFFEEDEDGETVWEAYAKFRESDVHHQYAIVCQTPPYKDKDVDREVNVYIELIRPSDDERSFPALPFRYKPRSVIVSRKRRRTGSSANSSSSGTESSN

GST-Aq-NF-kB = biological target: T5, GST-Aq-NF-kB (Amphimedon queenslandica, UniProt A9Y5G7 2-389)
T5 sequence: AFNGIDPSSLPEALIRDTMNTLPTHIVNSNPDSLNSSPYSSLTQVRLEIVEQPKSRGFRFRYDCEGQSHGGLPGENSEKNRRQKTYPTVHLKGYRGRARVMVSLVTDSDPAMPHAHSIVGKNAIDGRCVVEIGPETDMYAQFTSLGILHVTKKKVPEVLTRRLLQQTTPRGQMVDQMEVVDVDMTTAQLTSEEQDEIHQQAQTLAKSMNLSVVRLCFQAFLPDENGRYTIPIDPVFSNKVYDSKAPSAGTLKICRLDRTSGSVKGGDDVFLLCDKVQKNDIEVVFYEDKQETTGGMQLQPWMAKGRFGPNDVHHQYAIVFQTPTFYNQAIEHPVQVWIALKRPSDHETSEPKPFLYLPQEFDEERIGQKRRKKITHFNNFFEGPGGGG

GST-Hu-p50 = GST-Hu-p50 (Homo sapiens, UniProt P19838 7-356)
Sequence of GST-Hu-p50 (P19838 7-356): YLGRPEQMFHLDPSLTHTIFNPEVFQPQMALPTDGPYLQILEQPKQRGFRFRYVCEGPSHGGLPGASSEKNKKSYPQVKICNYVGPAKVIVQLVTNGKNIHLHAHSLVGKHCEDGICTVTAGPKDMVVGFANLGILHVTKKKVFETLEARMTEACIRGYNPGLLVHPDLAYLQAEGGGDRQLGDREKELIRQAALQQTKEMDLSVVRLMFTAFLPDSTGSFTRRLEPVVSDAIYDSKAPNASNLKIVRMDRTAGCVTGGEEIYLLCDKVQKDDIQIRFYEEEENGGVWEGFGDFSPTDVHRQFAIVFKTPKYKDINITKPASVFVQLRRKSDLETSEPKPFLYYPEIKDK

Sequence | binding signal (GST-Ap-NF-kB RHD) | binding signal [1] | binding signal (GST-Co-NF-kB) | binding signal (GST-Dm-Relish) | binding signal (GST-Aq-NF-kB) | binding signal (GST-Hu-p50)
CCGATTAACATCAGGGCTCCCCCTGATGTTAATCGGGTCTTGATTCGCTTGACGCTGCTG | 7.08 z-score | 5.82 z-score | 4.76 z-score | 7.28 z-score | 8.12 z-score | 5.6 z-score
CCGATTAACATCACAGAGTCCCCTGATGTTAATCGGGTCTTGATTCGCTTGACGCTGCTG | 6.36 z-score | 4.8 z-score | 2.26 z-score | 5.12 z-score | 4.31 z-score | 5.59 z-score
CCGATTAACATCAGGGGTTTTACTGATGTTAATCGGGTCTTGATTCGCTTGACGCTGCTG | 5.39 z-score | 5.15 z-score | 1.49 z-score | 7.6 z-score | 5.84 z-score | 5.77 z-score
CCGATTAACATCAGGAGACCCCCTGATGTTAATCGGGTCTTGATTCGCTTGACGCTGCTG | 5.3 z-score | 3.64 z-score | 1.61 z-score | 5.66 z-score | 6.55 z-score | 4.1 z-score
CCGATTAACATCAGGGGGAGTCATGATGTTAATCGGGTCTTGATTCGCTTGACGCTGCTG | 5.67 z-score | 4.38 z-score | 4.79 z-score | 3.88 z-score | 4.55 z-score | 4.72 z-score
CCGATTAACATCAAAATTCCCGTTGATGTTAATCGGGTCTTGATTCGCTTGACGCTGCTG | 3.98 z-score | 6.87 z-score | 4.03 z-score | 5.57 z-score | 6.15 z-score | 5.26 z-score
CCGATTAACATCAGGGATACACCTGATGTTAATCGGGTCTTGATTCGCTTGACGCTGCTG | 2.29 z-score | 1.83 z-score | 1.56 z-score | 2.76 z-score | 3.45 z-score | 2.49 z-score
CCGATTAACATCAGGGGGGGACATGATGTTAATCGGGTCTTGATTCGCTTGACGCTGCTG | 5.67 z-score | 5.09 z-score | 7.08 z-score | 3.75 z-score | 4.34 z-score | 4.11 z-score
CCGATTAACATCAGGGGGAGTTATGATGTTAATCGGGTCTTGATTCGCTTGACGCTGCTG | 6.7 z-score | 5.95 z-score | 7.05 z-score | 5.28 z-score | 6.18 z-score | 6.55 z-score
CCGATTAACATCAGAACATCCCCTGATGTTAATCGGGTCTTGATTCGCTTGACGCTGCTG | 6.05 z-score | 6.64 z-score | 3.09 z-score | 6.69 z-score | 5.97 z-score | 5.45 z-score
CCGATTAACATCAAAACACCCCCTGATGTTAATCGGGTCTTGATTCGCTTGACGCTGCTG | 6.39 z-score | 5.71 z-score | 5.54 z-score | 6.95 z-score | 6.53 z-score | 6.04 z-score
CCGATTAACATCAGGGAGTTTACTGATGTTAATCGGGTCTTGATTCGCTTGACGCTGCTG | 3.14 z-score | 4.14 z-score | 1.37 z-score | 5.53 z-score | 5.6 z-score | 4.19 z-score
CCGATTAACATCACACTCCCCCCTGATGTTAATCGGGTCTTGATTCGCTTGACGCTGCTG | 5.44 z-score | 4.08 z-score | 6.07 z-score | 3.37 z-score | 3.93 z-score | 5.38 z-score
CCGATTAACATCAGGAGTGCCCCTGATGTTAATCGGGTCTTGATTCGCTTGACGCTGCTG | 2.63 z-score | 2.03 z-score | 1.41 z-score | 2.25 z-score | 5 z-score | 2.25 z-score
CCGATTAACATCAGGGACGCCCCTGATGTTAATCGGGTCTTGATTCGCTTGACGCTGCTG | 6.59 z-score | 5.71 z-score | 1.13 z-score | 7.12 z-score | 7.88 z-score | 4.5 z-score
CCGATTAACATCAAGGAACCCCCTGATGTTAATCGGGTCTTGATTCGCTTGACGCTGCTG | 8.43 z-score | 5.99 z-score | 2.03 z-score | 10.4 z-score | 6.6 z-score | 6.57 z-score
CCGATTAACATCAGGGCACCCCCTGATGTTAATCGGGTCTTGATTCGCTTGACGCTGCTG | 6.14 z-score | 4.52 z-score | 2.4 z-score | 8.28 z-score | 7.23 z-score | 4.75 z-score
